Screening data deposited in PubChem BioAssay by National Center for Advancing Translational Sciences (NCATS).
In the library only some 3.8% were active in any assay of this set; here they are far more common.
ERK AVP inh = vasopressin-driven ERK pathway inhibition; HEK293-V1b, vasopressin-stimulated pERK AlphaScreen; Potency, µM (top dose mostly 57.5 µM), without a hit: at the top dose activity, negative = inhibition, usual class: inhibitors; hit rate 0.99% among 72,000; AID 995; note: potency is the fitted concentration of half-maximal effect; % is set by controls: 0 for no effect and ±100 for the full control effect; nearly all actives have a fitted effect of over 55% in size
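Phosphorylated ERK1/2 detected via AlphaScreen bead proximity in lysates of V1b-expressing HEK293 cells given 25 nM vasopressin for 5 min after 30 min compound exposure (37 °C). AC50 from Hill equation; basal DMSO 0%, vasopressin 100%.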
Epigenetic mod = derepresses silenced GFP locus in mouse C127i cells; hit rate 0.09% among 68,000; Potency, µM (highest dose often 46.1 µM), without a hit: top-dose GFP derepression (activation); AID 597; mouse C127i GFP locus derepression, cytometry, 30 h; note: % of control where 0% means no effect
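Derepression screen: silenced CMV-GFP reporter in murine C127i cells, 30 h compound incubation at 37 C, washed cells imaged by laser-scanning cytometer to enumerate GFP-expressing objects of 20 to 120 um.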
HEK293 cAMP cs = counter-screen for TSHR agonists: cAMP increase in parental HEK293; parental HEK293 CNG cAMP sensor, membrane potential fluorescence; Potency, µM (series often up to 57.1 µM), inactives show top-dose activation, most hits filed as activators; hit rate 2.5% among 73,000; AID 938; note: potency is the fitted concentration of half-maximal effect; % of control where 0% means no effect; nearly all actives have a fitted effect of over 55% in size
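Parental HEK 293 cells stably expressing a modified CNG channel (no TSHR) report cAMP rise as membrane depolarization. Membrane potential dye with 100 uM RO 20-1724 was loaded for 60 min at room temperature, then compound added for 30 min; fluorescence read at 590 nm.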
Ub-GFP proteasome = ubiquitin-GFP accumulation via proteasome inhibition. Ubiquitin-GFP reporter cells, proteasome inhibition, GFP fluorescence; response scale: untreated = 0%, 10 µM MG-132 = 100%. Potency, µM (series often up to 45.9 µM), for inactives: at the highest dose activation (GFP accumulation), actives largely listed as activators. 67,000 tested, under 10 active. AID 526; active = well fitted activation curve with a large enough effect, not every such curve was filed as active; inconclusive = small, poorly fitted or top-dose-only effect, or another doubt; inactive = no such curve, though single readings can be large or run the other way; note: potency is the fitted concentration of half-maximal effect
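U2OS cells expressing ubiquitin(G76V)-GFP, seeded overnight in 0.5% FBS medium, then treated 4 hr at 37 C across 46 uM to 2.9 nM. GFP-positive cells counted by laser cytometry (488 ex/515 em); %activity scaled between basal and 10 uM MG-132.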
HBB splicing = hemoglobin beta splicing modulation. HBB splicing reporter cell assay, activation; EGFP reporter with mutant IVS2-654 intron; response scale: normalised to 500 nM splice-correcting PNA. Potency, µM (series often up to 46.1 µM), inactives show top-dose activation, actives largely listed as activators. hit rate 0.06% among 65,000. AID 925; note: potency is the fitted concentration of half-maximal effect; 0% is about no effect
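Compounds were applied for 2 days to HeLa EGFP-654 cells, 500/well in Optimem with 2% FCS. The reporter's EGFP is disrupted by mis-splicing of beta-globin intron IVS2-654. Readout: summed well GFP fluorescence from 488 nm laser scanning; reference was 500 nM antisense […] 654 PNA.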
TSHR agonist = agonists of human thyroid stimulating hormone receptor; P16473; HEK293-CNG-TSHR cells (CNG channel as cAMP sensor), membrane potential dye, cAMP; Potency, µM (titrated, usually from 57.1 µM), for the others: top-dose activation, actives largely listed as activators; hit rate 0.48% among 73,000; active = well fitted activation curve with a large enough effect in the main read-out, with a control signal flat, not every such curve was filed as active; inconclusive = small, poorly fitted or top-dose-only effect, or a change in a side signal; inactive = no such curve, though single readings can be large or run the other way; % of control where 0% means no effect;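 note: the control signal comes from parental cells without the receptor; potency is the fitted concentration of half-maximal effect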
Target sequence (P16473 whole entry, looked up): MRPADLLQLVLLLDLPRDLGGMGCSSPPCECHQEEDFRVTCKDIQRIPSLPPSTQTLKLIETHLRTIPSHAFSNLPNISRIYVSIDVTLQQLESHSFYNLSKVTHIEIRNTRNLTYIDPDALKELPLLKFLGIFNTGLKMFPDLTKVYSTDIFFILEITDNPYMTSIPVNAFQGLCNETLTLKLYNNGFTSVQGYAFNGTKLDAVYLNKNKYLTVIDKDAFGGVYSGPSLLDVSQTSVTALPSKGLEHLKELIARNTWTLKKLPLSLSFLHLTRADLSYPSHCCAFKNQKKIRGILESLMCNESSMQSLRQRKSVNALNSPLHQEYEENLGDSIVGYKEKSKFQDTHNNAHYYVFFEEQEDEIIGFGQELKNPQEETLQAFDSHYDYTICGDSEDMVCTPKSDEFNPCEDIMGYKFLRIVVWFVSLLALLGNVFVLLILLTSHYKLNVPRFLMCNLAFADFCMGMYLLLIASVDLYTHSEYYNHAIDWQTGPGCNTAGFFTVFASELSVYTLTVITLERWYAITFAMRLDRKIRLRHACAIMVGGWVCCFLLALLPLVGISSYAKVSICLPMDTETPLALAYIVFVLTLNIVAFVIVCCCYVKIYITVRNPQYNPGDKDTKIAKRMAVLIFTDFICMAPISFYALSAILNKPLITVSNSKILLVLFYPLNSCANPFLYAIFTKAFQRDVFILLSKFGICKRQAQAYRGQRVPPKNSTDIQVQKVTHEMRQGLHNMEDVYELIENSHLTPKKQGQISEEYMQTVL
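HEK 293 cells stably expressing TSHR and a cAMP-gated CNG channel; parental CNG-only cells as counterscreen. Cells preloaded 60 min with membrane potential dye plus 100 uM RO 20-1724, then compound 30 min; fluorescence read at 590 nm.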
HEK293 cAMP cnt = TSHR-independent cAMP elevation, counter-screen. shares compounds with TSHR agonist. parental HEK293 CNG biosensor, cAMP membrane potential fluorescence. activity change, negative = inhibition, % at 32.9 µM. 150 tested, under 10 active
Active calls of the source: *; ? = inconclusive; / = not tested or not shown; ! = not active in a repeat; [ ] = dose if it differs, or a comment. Unless noted, calls come from the whole dose curve; as a rule, active = well fitted curve in the direction sought with a large enough effect; inconclusive = small, poorly fitted or top-dose-only effect, or another doubt; inactive = no such curve, though single readings can be large; an effect the other way counts as inactive or inconclusive.

SMILES | ERK AVP inh | Epigenetic mod | HEK293 cAMP cs | Ub-GFP proteasome | HBB splicing | TSHR agonist | HEK293 cAMP cnt
CN[C@H]1[C@H]2[C@H]3CCN2C[C@@H]1O3 | / | -5%[9.22 µM] | 0% | -3% | / | 5% | /
O=C(Nc1ccccn1)NC12CC3CC(CC(C3)C1)C2 | 36% | -1% | 26% | -2% | / | 20µM* | -9
CCn1c(C)c(C(=O)O)c2cc(OC)ccc21 | -4% | 0% | -7% | -6% | 1%[57.5 µM] | 0% | 6[25.6 µM]
O=C1C[C@H]2OCCC=C3CN4CC[C@@]56c7ccccc7N1[C@@H]5[C@H]2[C@H]3C[C@@H]46 | / | 0%[9.22 µM] | 28% | 1% | / | 2% | /
O=C(NC[C@H]1CCCCN1)c1cc(OCC(F)(F)F)ccc1OCC(F)(F)F | 14% | 0% | 4µM*! | 1% | -1% | ? | /
O=C(O)[C@@H]1C[C@H]1[C@@H](NP(=O)(c1ccccc1)c1ccccc1)c1ccccc1 | -1% | / | 3% | / | 1% | 3% | /
Cc1cc[c]([Sb]2[O][C@H]([C@H](O)[C@H](O)C(=O)O)[C@@H](CO)[O]2)cc1 | -3%[11.5 µM] | -3%[9.22 µM] | 1%[11.4 µM] | 6%[9.17 µM] | 6%[9.22 µM] | 3%[11.4 µM] | /
CCC(=NCC1CCCO1)c1c(O)n(Cc2ccccc2)c(=O)[nH]c1=O (configuration not stated) | -22% | -2% | 4% | -1% | 2%[57.5 µM] | 1% | 6[25.6 µM]
CSC([N-]/N=C/c1cccc(C)n1)=[S]=[Cu].CS[C@H]([S-])[N-]/N=C/c1cccc(C)n1 | ? | 0%[9.22 µM] | -2%[11.4 µM] | 5%[9.17 µM] | 3%[9.22 µM] | -7%[11.4 µM] | /
